Assay outcomes: PubChem, several laboratories
Yeast superoxide: yeast age-related superoxide inhibition as caloric restriction mimetic. superoxide response (% of plate mean), % at 10 µM. S. cerevisiae aged cells, superoxide DHE fluorescence; hits give low values. hit rate 0.18% among 330,000;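 active = superoxide response under a set limit, about three screen SD below normal, cut at about 65% in these data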;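 note: yeast aged for seven days with compound at 30 °C before DHE staining; 100% = average MFI of all compound-treated wells on the plate with controls excluded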
tim23-1 inh: tim23-1 yeast growth inhibition; S. cerevisiae tim23-1 growth, BacTiter-Glo luminescence, 24 h; inhibition, % at 20 µM; hit rate 1.3% among 330,000;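 active = growth inhibition of the mutant yeast at or above 50%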;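 note: temperature-sensitive mutant grown at 25 °C; plate controls were DMSO-treated mutant yeast for no effect and medium wells lacking yeast for full effect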
tim10-1 inh: tim10-1 yeast growth inhibition; S. cerevisiae tim10-1 ts strain growth, BacTiter-Glo, 24 h; inhibition, % at 20 µM; hit rate 2.2% among 330,000; AID 463190;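 active = inhibition of at least 40%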;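 note: mutant grown at 25 °C; 0% = DMSO wells with yeast and 100% = wells holding no yeast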
TIM10 inh: TIM10 yeast growth inhibition; S. cerevisiae TIM10 strain growth, BacTiter-Glo luminescence, 24 h; inhibition, % at 10 µM; hit rate 1.4% among 330,000;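 active = inhibition of 40% or more at the single tested concentration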;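 note: wild-type TIM10 isogenic control strain grown at permissive 25 °C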
NALP3 yeast inh: blocks the NALP3 inflammasome reconstituted in yeast; Yeast reconstituted NLRP3/ASC/caspase-1, beta-gal luminescence, 24 h; inhibition, % at 10 µM; hit rate 0.39% among 330,000;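 active = inhibition of 50% or more; inactive = inhibition below 50%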;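 note: plate controls were induced DMSO wells for no effect and uninduced yeast grown without galactose for full effect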
TIM10 conf: confirmation of TIM10 yeast growth inhibitors | hit rate 63% among 4,600 | shares compounds with TIM10 inh | AID 463215 | inhibition, % at 10 µM | S. cerevisiae tim10 strain growth, BacTiter-Glo luminescence, 24 h;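 active = inhibition of yeast growth at or above a set limit in either of two replicates at 10 µM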;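 note: this counterscreen used the strain with wild-type TIM10; 0% = yeast with DMSO and 100% = medium wells lacking yeast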
An asterisk follows results filed as active; . = not tested or not shown. An excerpt weighted towards active compounds, which were near 3.8% of everything screened.

SMILES	Yeast superoxide	tim23-1 inh	tim10-1 inh	TIM10 inh	NALP3 yeast inh	TIM10 conf
CCn1c(SC(C)C(=O)Nc2ccc3c(c2)OCCO3)nnc1C1CC1 (stereo unspecified)	96	-1	-13	3	18	.
O=C(/C=C/c1ccc(Br)cc1)c1ccc(NC2=NCCCS2)cc1	77	37	35	52*	21	29
CN(Cc1ccccc1)C(=O)c1cc2cc(F)ccc2[nH]1	130	13	-6	-1	31	.
Cc1cc(C)cc(C(=O)NC(CC(N)=O)c2ccc(N3CCN(c4ccccc4)CC3)c([N+](=O)[O-])c2)c1 (stereo unspecified)	104	6	-1	49*	8	-5
COc1ccc(NC(=O)N2c3ccc(OC)cc3C(C)=CC2(C)C)cc1	85	-4	5	-4	4	.
c1ccc(OCCN2CCN(C(c3ccccc3)c3ccccc3)CC2)cc1	94	41	25	42*	-3	47*
CC(C)COP(=O)(OCC(C)C)C(Nc1ccccc1)c1ccccc1 (stereo unspecified)	73	38	32	41*	-6	34*
COc1ccc(Nc2nc(Cl)c(C=O)s2)cc1	94	44	29	46*	11	18
Cc1cc(F)ccc1NCc1cc2c(cc1[N+](=O)[O-])OCO2	100	34	29	45*	5	41*
CCc1ccccc1NC(=S)NCCSc1ccc(Cl)cc1	98	18	35	55*	25	40*
S=c1[nH]nc(COc2ccccc2)n1C1CCCCC1	98	38	5	8	15	.
COc1ccc(S(=O)(=O)N(C)C)cc1NC(=O)CCNC(=O)c1ccccc1OC	89	11	30	-1	6	.
O=C(CCc1ccccc1)NC(=S)Nc1cccc(Br)c1	105	42	37	48*	2	-16
C=CCn1c(=O)/c(=C/c2ccc(F)cc2)s/c1=C(\C#N)c1nnc2n1CCCCC2	84	49	33	44*	8	40*
CCOc1ccc2nc(NC(=O)CSCC(=O)Nc3cc(C)on3)sc2c1	99	-5	-1	-11	12	.
O=C(Cc1cccs1)Nc1nc(-c2ccc(F)c(F)c2)cs1	102	20	-11	19	18	.
c1ccc(-n2nnnc2Sc2ncnc3sc4c(c23)CCCC4)cc1	96	22	34	44*	4	23
Cc1ccc(C(=O)CSc2nnc3c4ccccc4nc(Cc4ccccc4)n23)cc1	119	-6	20	4	11	.
O=C(NC(=S)Nc1ccc2c(c1)OCCO2)c1ccccc1F	115	17	34	31	11	.
O=S(=O)(/N=C(/Nc1cccc2ccccc12)c1ccccc1)c1cccs1	112	30	24	43*	-29	23
Nc1nc(-c2ccccc2)c(N=Nc2cccc3ccccc23)s1	100	29	15	3	37	.
COc1cccc(CNC(=O)COc2ccc(C(=O)c3ccccc3)cc2)c1	119	19	12	22	8	.
COc1ccc(/C=N/Nc2ncnc3scc(-c4ccccc4)c23)cc1OC	128	26	32	58*	7	44*
CCC1CCCCN1CCCNC(=O)CN1C(=O)COc2ccc(S(=O)(=O)N3CCOCC3)cc21 (stereo unspecified)	112	-11	-6	-2	21	.
Cc1ccc(C)c(Oc2coc3cc(OC(=O)c4cccs4)ccc3c2=O)c1	92	26	31	40*	21	23
SMILES	Yeast superoxide	tim23-1 inh	tim10-1 inh	TIM10 inh	NALP3 yeast inh	TIM10 conf
COc1ccc(NC(=O)CN(C)C(=O)c2cc3c(s2)CCC(C)C3)cc1 (stereo unspecified)	102	32	14	-6	26	.
Cc1cccc(-n2c(-c3csc(C(C)C)c3)n[nH]c2=S)c1	92	43	31	42*	21	30
CC(=O)c1cccc(NC(=S)NCCCCc2ccccc2)c1	118	33	28	41*	11	-16
Cn1cnnc1SCC(=O)Nc1ccccc1Oc1ccccc1	101	6	15	8	-10	.
CCn1c(=O)n(CC)c2cc(N3CCCC3)c(NC(=O)c3ccccc3)cc21	106	22	25	11	8	.
CC(=O)NC/C(C)=N\Nc1ccc([N+](=O)[O-])cc1	101	5	31	49*	23	-33
CCOC(=O)c1sc(=NC(=O)c2cccs2)n(C)c1C	95	43	1	59*	49	46*
CCOc1ccc(C(=O)N2CCN(c3ccccc3)CC2)cc1OCC	87	14	18	13	9	.
C=CCn1c(O)c(N=Nc2ccccc2O)c2ccccc21	102	48	-15	49*	38	65*
O=C(Nc1ccc(S(=O)(=O)N2CCCCCC2)cc1)c1ccc(Br)o1	104	40	40	56*	16	50*
CC(=O)c1cccc(N2C(=O)CC(N3CCN(S(=O)(=O)c4ccccc4F)CC3)C2=O)c1 (stereo unspecified)	84	5	-2	-11	8	.
O=C(NCc1ccncc1)c1cc(S(=O)(=O)N2CCOCC2)c(Cl)cc1Cl	101	17	11	-1	10	.
O=C(NCC(c1cccs1)N1CCOCC1)c1ccc(Cl)c(S(=O)(=O)N2CCOCC2)c1 (stereo unspecified)	101	10	11	-21	3	.
O=C(CNS(=O)(=O)c1c(F)cc(F)cc1Br)OCC(=O)N1CCCC1=O	100	5	-5	7	18	.
O=C(Nc1ccc2c(c1)oc1ccccc12)c1ccncc1	92	42	0	43*	40	40*
CC(=O)c1ccc(OCC(=O)Nc2ccc3c(c2)CCC3)cc1	73	-11	-72	-16	8	.
Cc1ccc(-n2[nH]c(C)c(CCC#N)c2=O)cc1	80	9	-4	-8	11	.
O=C1CC(c2cccc(Cl)c2)CC(O)=C1C=Nc1cccc(Cl)c1 (stereo unspecified)	78	-13	15	79*	25	80*
CCOC(=O)N1CCN(c2ccccc2OC)CC1	84	39	-15	1	24	.
O=c1[nH]c2ccc(Cl)cc2c(-c2ccccc2)c1SC(=S)N1CCCCC1	99	35	32	40*	33	27
Cn1c(=O)c2c(-c3ccccc3)n3c4ccccc4ncc3c2n(C)c1=O	101	17	24	42*	18	-16
O=C(CCN1C(=O)c2ccccc2C1=O)NC(=S)Nc1cccc(Cl)c1	94	1	8	41*	26	25
Cc1ccc(NC(=O)c2cccs2)cc1[N+](=O)[O-]	89	36	18	45*	23	12
CCN(CC)CC(=O)N1c2ccccc2Sc2ccccc21	103	3	4	-14	7	.
Cc1cc(C)nc(N/N=C2/CCCC/C2=C\c2ccccc2)n1	102	40	17	16	20	.
CC(NC(=O)C(=O)N1CCCCC1)C(c1cccs1)N1CCN(C)CC1 (stereo unspecified)	88	16	17	5	0	.
CCOC(=O)c1cccc(NC(=O)c2ccco2)c1	79	45	29	46*	39	26
